Results published in PubChem BioAssay (NCATS).
Results filed as inconclusive are left out. Activity calls are given as the source filed them. The call rests on the fitted dose curve; in most records, active means well fitted curve in the direction sought with a large enough effect; inconclusive means small, poorly fitted or top-dose-only effect, or another doubt; inactive means no such curve, though single readings can be large; an effect the other way counts as inactive or inconclusive.

biological target: Tyrosine-protein kinase Yes (Homo sapiens) (UniProt P07947); experiment: qHTS for small molecule inhibitors of Yes1 kinase: Primary Screen (AID 686947); conditions: Yes1 kinase biochemical qHTS inhibition; series mostly up to 76.9 µM; activity change, negative = inhibition: at the top concentration; further: nearly all actives have a fitted effect of over 60% in size; further: potency means the concentration at half of the fitted maximal effect;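 on activity change, negative = inhibition: plate controls were DMSO with enzyme for no effect and no-enzyme DMSO wells for full effect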
Sequence (P07947 whole entry, looked up): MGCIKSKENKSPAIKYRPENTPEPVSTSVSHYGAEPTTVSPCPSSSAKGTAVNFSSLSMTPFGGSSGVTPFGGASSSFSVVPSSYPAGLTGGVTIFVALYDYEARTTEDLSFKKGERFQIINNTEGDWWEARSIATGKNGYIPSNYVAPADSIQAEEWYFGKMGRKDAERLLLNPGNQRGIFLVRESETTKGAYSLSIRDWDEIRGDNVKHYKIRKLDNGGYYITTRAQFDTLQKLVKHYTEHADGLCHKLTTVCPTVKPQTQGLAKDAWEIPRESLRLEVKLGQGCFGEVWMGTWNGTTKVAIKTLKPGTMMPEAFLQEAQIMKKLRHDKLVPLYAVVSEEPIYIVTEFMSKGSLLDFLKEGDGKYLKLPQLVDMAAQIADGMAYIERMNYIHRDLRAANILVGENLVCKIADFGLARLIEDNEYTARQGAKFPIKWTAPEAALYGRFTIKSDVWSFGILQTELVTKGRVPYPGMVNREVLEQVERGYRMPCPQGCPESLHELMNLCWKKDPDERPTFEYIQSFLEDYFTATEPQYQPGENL
Outline: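 In this qHTS format, inhibition is expressed relative to DMSO controls with enzyme (maximum) and without enzyme (minimum). The 60 min room-temperature reaction uses 0.1 mM ATP, with ADP detected by luminescence.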

Row | SMILES | activity change, negative = inhibition | Potency
1 | N#Cc1ccc(Oc2nccc(-c3c(-c4ccc(F)cc4)ncn3C3CCNCC3)n2)cc1 | 3.8% (inactive) | 
2 | Cc1ccc(NC(=O)c2ccnc(N3CCCC3)c2)cc1-c1ccc(C(=O)NCC2CC2)cc1 | -11.5% (inactive) | 
3 | CCS(=O)(=O)c1ccc(OC)c(Nc2ncc(-c3cccc(OC)c3)o2)c1 |  | 130 nM (active)
4 | CS(=O)(=O)Nc1ccc(-c2cc(-c3ccccc3)cc(C(N)=O)c2N)cc1 |  | 13000 nM (active)
5 | CCS(=O)(=O)c1ccc(OC)c(Nc2ncc(-c3cccc(-c4ccccc4F)c3)o2)c1 |  | 463 nM (active)
6 | NS(=O)(=O)c1cccc(-c2cc3ccncc3cc2OCc2ccccc2)c1 | 50.2% (inactive) | 
7 | COc1ccc(Nc2ncc(-c3ccccc3)o2)cc1OC |  | 1160 nM (active)
8 | CN(c1ccc(NC(=O)NCCN2CCOCC2)cc1)c1ccnc(Nc2ccc(CS(C)(=O)=O)cc2)n1 |  | 11600 nM (active)
9 | Nc1ncnc2occ(-c3ccc(NC(=O)Nc4cc(C(F)(F)F)cc(C(F)(F)F)c4)cc3)c12 |  | 3680 nM (active)
10 | COc1cccc(COc2cc(-n3cnc4ccccc43)sc2C(N)=O)c1 | -89.4% (inactive) | 
11 | COc1cc(C)c(N(C)C(=O)CN(C)C)cc1Nc1nc(Nc2cccc(F)c2C(N)=O)c2cc[nH]c2n1 | 123% (inactive) | 

test system: not listed separately; experiment: qHTS for small molecule inhibitors of Yes1 kinase: Counter Assay (AID 686950); conditions: series mostly up to 76.9 µM; activity change, negative = inhibition: at the top concentration;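 further: no kinase present so only ADP-Glo detection of a fixed ADP amount is tested; luminescence from ADP-Glo reporting ADP in a fixed ATP and ADP mixture; 0% = DMSO wells with ATP plus ADP and -100% = ATP-only wells without ADP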
Outline: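 Measuring interference with ADP-Glo, the assay ran 60 min at room temperature on an ATP/ADP mix lacking enzyme. Values were normalized to ATP-plus-ADP (maximum) and ATP-only (minimum) DMSO controls.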

Row | SMILES | activity change, negative = inhibition
12 | N#Cc1ccc(Oc2nccc(-c3c(-c4ccc(F)cc4)ncn3C3CCNCC3)n2)cc1 | 3.02% (inactive)
13 | Cc1ccc(NC(=O)c2ccnc(N3CCCC3)c2)cc1-c1ccc(C(=O)NCC2CC2)cc1 | 2.6% (inactive)
14 | CCS(=O)(=O)c1ccc(OC)c(Nc2ncc(-c3cccc(OC)c3)o2)c1 | 4.9% (inactive)
15 | CS(=O)(=O)Nc1ccc(-c2cc(-c3ccccc3)cc(C(N)=O)c2N)cc1 | 6.07% (inactive)
16 | CCS(=O)(=O)c1ccc(OC)c(Nc2ncc(-c3cccc(-c4ccccc4F)c3)o2)c1 | -3.48% (inactive)
17 | NS(=O)(=O)c1cccc(-c2cc3ccncc3cc2OCc2ccccc2)c1 | 0.371% (inactive)
18 | COc1ccc(Nc2ncc(-c3ccccc3)o2)cc1OC | -0.381% (inactive)
19 | CN(c1ccc(NC(=O)NCCN2CCOCC2)cc1)c1ccnc(Nc2ccc(CS(C)(=O)=O)cc2)n1 | -1.16% (inactive)
20 | Nc1ncnc2occ(-c3ccc(NC(=O)Nc4cc(C(F)(F)F)cc(C(F)(F)F)c4)cc3)c12 | 9.02% (inactive)
21 | COc1cccc(COc2cc(-n3cnc4ccccc43)sc2C(N)=O)c1 | -3.88% (inactive)
22 | COc1cc(C)c(N(C)C(=O)CN(C)C)cc1Nc1nc(Nc2cccc(F)c2C(N)=O)c2cc[nH]c2n1 | 8.33% (inactive)
